According to PubChem BioAssay AID1532 (PCMD, 2009):
In all, about 110,000 compounds went through this assay and about 420 (0.38%) were called active. No stated cut-off is given here; in the data, active means inhibition above about 30% (passing the limit was not always enough); inconclusive means no clear call, values can overlap the other calls. The full list was thinned out, with actives kept by preference.

System: RmlC (dTDP-4-dehydrorhamnose 3,5-epimerase) and RmlD (dTDP-4-dehydrorhamnose reductase), coupled enzyme assay
Assay: RmlC and RmlD coupled enzyme inhibitors, primary screen, biochemical, 384-well, compound mixtures, retest (AID 1532)
Details: 384-well mixture HTS, at 5.5 µM, stronger effect = higher value

Row | SMILES | inhibition | inhibition (measured here: mean retest inhibition) [%]
1 | COc1ccc(OC)c2[nH]c(=O)c(CCNC(=O)C(C)(C)C)cc12 | 8.84% (inactive) | 
2 | O=C(NC1CC1)C1=C[C@H](c2c[nH]c3ccccc23)C[C@H](OCc2ccc(CO)cc2)O1 | 7.9% (inactive) | 
3 | C#CCNC(=O)[C@H](Cc1ccc(C(=O)c2ccccc2)cc1)NC(=O)OC(C)(C)C | -13.5% (inactive) | 
4 | C#CCOCCOCCOCCNc1nc(N2CCN(C(=O)[C@H](C(C)C)n3cc(CCO)nn3)CC2)nc(N2CCN(C(=O)[C@H](C(C)C)n3cc(CCO)nn3)CC2)n1 | -12.1% (inactive) | 
5 | CNC(=O)c1[nH]cnc1C(=O)N[C@@H](CC(C)C)C(=O)OC(C)(C)C | -13.2% (inactive) | 
6 | O=C(NCc1ccccc1)c1onc(CSc2ccncc2)c1C(=O)NCc1ccccc1 | 2.05% (inactive) | 
7 | CCOC(=O)c1c(NC(=O)C(C)Sc2c[nH]c3ccccc23)sc2c1CCC2 (configuration not stated) | -9.18% (inactive) | 
8 | CCOC(=O)N1CCN(C(=O)c2cc3c(ccc4ccccc43)oc2=O)CC1 | 2.38% (inactive) | 
9 | CCC(=O)Nc1cccc(C2=NOC3(C2)C[C@@H](C(N)=O)N(C(=O)c2cc([N+](=O)[O-])cc([N+](=O)[O-])c2C)C3)c1 (some centres not stated) | 4.35% (inactive) | 
10 | O=C1NC[C@@H](Cc2ccc(O)cc2)N(CCc2cccc(F)c2)C1=O | 6.42% (inactive) | 
11 | O=C(NCc1cc(C(F)(F)F)cc(C(F)(F)F)c1)C1CC(c2cccc(F)c2)=NO1 (configuration not stated) | 2.58% (inactive) | 
12 | COc1ccc2c(c1)CCNC2Cc1ccc(OC)c(O)c1 (configuration not stated) | -40.5% (inactive) | 
13 | NC(=O)CC(NC(=O)Cc1cccc2ccccc12)c1ccc(NCc2cc(F)ccc2F)c([N+](=O)[O-])c1 (configuration not stated) | -7.96% (inactive) | 
14 | CC1=C(N2CCN(c3ncccn3)CC2)CCC1=O | 12.7% (inactive) | 
15 | C#CCOCCOCCOCCNc1nc(N2CCN(C(=O)[C@H](CCC(=O)O)n3cc(C(N)CO)nn3)CC2)nc(N2CCN(C(=O)[C@H](CCCCN)n3cc(C(N)CC(C)C)nn3)CC2)n1 (some centres not stated) | 12.9% (inactive) | 
16 | CC(C)[C@@H]1NC(=O)c2cc([N+](=O)[O-])cc(I)c2NCCC[C@@H](C(=O)NC(CC(=O)O)C(N)=O)NC(=O)[C@H](CO)NC1=O (some centres not stated) | -19.9% (inactive) | 
17 | O=C(NCC1CC1)c1onc(CSc2ccccc2)c1C(=O)NCC1CC1 | -3.31% (inactive) | 
18 | CC(C)=CCC/C(C)=C/C(=O)O | 2.81% (inactive) | 
19 | CCO[C@H]1OC(C(=O)O)=C[C@@H](C2CCCCC2)[C@@H]1CCCO | -6.81% (inactive) | 
20 | CN(Cc1ccccc1)C(=O)COc1ccccc1 | -9.33% (inactive) | 
21 | CCCn1c(=NC(C)=O)c(C(=O)OCC)cc2c(=O)n3ccccc3nc21 | 48.4% (active) | 60.1
